Experimental data published in the supplement of paper PMC11732987, “Enantioselective OTUD7B fragment discovery through chemoproteomics screening and high-throughput optimisation” (Communications Chemistry, 2025).

What was measured:
Assay in all cases: log2 ratio of Biotin-Ahx-Ub-VS probe labelling (fragment/DMSO); higher = less target engagement (more negative = stronger competition), active = hit call of the paper (q ≤ 0.05, log2 ratio ≤ -1)
Conditions in all cases: compound concentration: 200 uM; treatment time: 3 h
USP42 = target: T1, USP42 (UniProt Q9H9J4)
T1 sequence (whole entry): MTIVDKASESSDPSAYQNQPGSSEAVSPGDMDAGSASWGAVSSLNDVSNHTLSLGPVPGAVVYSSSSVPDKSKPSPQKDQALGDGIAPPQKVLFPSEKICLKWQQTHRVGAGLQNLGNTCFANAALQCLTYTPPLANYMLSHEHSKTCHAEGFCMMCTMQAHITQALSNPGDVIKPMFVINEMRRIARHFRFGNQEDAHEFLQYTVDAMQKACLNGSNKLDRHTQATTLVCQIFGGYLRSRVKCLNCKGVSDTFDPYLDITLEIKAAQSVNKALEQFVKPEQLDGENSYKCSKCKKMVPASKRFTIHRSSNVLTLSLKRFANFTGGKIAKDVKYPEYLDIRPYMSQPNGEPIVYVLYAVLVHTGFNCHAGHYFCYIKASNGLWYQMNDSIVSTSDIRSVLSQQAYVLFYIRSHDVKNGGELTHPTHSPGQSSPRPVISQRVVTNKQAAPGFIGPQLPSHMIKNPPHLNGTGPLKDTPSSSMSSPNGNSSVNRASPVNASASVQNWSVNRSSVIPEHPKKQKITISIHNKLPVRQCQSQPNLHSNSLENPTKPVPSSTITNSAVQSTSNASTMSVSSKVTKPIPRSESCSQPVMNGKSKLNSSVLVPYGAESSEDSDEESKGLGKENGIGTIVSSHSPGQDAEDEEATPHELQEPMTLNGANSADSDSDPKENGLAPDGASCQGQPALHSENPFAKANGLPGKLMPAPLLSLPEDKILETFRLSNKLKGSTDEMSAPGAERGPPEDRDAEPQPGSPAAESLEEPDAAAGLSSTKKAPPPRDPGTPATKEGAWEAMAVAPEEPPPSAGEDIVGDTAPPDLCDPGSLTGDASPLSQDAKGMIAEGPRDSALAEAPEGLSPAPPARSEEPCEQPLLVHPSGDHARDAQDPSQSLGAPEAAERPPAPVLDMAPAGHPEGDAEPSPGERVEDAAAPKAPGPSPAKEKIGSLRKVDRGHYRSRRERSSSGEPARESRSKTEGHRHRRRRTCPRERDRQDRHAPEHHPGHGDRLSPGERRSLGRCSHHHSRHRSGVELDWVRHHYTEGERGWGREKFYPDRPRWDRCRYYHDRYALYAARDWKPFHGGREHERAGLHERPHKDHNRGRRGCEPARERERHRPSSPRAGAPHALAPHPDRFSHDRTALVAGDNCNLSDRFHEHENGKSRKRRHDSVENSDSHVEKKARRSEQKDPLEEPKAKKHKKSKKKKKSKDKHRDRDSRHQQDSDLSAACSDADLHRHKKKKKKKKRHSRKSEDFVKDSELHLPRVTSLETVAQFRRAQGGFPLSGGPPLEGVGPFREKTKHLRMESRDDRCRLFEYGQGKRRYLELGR
In short: (§1)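 HEK293T lysate, 495 µg per sample in Tris/CHAPS/IGEPAL buffer with protease inhibitors, was treated in triplicate with fragment at 200 µM or vehicle for 3 h and then with Biotin-Ahx-Ub-VS at 0.5 µM final for 1 h. Labelled DUBs were NeutrAvidin-enriched, digested with LysC and trypsin, and run by diaPASEF LC-MS/MS. Spectronaut label-free quantities were global-median-normalised, and values are average log2 fragment/vehicle ratios by unpaired t-test on proteins with ≥2 unique peptides.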

USP46 = USP46 (UniProt P62068)
USP46, sequence (P62068 whole entry): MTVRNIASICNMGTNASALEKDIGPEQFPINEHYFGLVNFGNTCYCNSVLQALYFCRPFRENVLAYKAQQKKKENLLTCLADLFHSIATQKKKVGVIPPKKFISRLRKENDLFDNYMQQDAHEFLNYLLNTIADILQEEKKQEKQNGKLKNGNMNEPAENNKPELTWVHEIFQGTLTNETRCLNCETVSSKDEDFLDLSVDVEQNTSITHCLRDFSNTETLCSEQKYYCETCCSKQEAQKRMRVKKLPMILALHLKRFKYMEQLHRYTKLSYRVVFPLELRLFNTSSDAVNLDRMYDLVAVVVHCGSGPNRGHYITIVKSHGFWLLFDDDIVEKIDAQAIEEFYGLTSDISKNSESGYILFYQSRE
In short: as §1

USP47 = target: T2, USP47 (UniProt Q96K76)
T2 sequence (whole entry): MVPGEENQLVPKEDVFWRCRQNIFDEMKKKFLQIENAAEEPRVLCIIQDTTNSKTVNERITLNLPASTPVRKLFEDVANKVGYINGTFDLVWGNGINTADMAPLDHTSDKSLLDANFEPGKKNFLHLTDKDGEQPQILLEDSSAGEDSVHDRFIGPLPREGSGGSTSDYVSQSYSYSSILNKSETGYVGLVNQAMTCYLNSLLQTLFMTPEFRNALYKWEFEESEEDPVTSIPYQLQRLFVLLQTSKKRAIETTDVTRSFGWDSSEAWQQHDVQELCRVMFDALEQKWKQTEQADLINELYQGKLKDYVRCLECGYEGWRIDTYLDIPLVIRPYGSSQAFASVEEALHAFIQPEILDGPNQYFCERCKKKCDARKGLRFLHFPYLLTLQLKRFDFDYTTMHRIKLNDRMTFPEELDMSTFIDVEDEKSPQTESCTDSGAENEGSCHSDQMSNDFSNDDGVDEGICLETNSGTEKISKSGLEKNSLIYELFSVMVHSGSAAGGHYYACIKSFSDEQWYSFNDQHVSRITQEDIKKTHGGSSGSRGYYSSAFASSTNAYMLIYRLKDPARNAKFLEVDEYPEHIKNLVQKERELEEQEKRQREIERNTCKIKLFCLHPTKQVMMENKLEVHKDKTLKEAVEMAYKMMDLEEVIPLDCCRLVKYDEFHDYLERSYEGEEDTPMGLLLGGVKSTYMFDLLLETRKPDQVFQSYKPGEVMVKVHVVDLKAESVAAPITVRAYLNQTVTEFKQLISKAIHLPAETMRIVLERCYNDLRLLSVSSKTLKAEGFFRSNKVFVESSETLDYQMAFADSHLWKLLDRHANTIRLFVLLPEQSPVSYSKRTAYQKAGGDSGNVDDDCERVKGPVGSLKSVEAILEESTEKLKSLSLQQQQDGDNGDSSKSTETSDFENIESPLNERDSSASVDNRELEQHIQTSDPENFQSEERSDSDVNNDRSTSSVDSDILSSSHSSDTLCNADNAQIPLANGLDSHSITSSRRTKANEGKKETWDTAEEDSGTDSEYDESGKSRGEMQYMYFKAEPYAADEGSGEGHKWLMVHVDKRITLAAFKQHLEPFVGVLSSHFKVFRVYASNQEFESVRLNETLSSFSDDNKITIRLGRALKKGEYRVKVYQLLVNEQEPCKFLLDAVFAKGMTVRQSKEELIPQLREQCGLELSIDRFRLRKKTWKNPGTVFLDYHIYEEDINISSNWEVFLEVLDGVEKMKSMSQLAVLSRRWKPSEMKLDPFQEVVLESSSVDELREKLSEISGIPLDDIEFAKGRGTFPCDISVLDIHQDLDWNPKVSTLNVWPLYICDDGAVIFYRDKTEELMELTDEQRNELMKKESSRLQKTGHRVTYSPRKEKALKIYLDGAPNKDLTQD
In short: as §1

USP48 = target: T3, USP48 (UniProt Q86UV5)
T3 sequence (whole entry): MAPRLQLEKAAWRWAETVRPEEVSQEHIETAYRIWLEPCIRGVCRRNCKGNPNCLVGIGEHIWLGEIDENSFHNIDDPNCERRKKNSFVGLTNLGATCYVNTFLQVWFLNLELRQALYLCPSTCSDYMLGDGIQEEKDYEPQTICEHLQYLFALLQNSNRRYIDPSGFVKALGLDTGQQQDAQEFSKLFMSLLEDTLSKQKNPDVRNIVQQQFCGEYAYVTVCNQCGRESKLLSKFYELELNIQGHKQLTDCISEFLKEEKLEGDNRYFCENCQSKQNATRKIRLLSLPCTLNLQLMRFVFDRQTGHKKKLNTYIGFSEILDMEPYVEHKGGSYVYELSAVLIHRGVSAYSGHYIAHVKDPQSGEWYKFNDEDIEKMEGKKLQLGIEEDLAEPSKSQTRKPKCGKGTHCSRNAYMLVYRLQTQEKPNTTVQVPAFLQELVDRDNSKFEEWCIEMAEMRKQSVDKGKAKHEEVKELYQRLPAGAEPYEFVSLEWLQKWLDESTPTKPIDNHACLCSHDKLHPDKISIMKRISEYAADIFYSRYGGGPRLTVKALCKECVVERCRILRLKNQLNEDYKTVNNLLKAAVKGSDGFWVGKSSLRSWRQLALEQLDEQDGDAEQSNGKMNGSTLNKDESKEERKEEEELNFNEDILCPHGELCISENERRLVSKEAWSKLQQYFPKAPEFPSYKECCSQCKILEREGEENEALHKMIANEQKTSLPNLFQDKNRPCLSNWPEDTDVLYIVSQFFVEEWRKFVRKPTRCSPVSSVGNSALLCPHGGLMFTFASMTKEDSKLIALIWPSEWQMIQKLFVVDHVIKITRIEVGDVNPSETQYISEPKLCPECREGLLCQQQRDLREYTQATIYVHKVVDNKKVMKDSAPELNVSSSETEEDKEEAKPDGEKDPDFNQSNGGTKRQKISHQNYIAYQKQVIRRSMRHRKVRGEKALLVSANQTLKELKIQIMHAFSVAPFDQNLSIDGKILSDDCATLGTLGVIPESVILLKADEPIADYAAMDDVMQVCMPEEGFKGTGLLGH
In short: as §1

USP5 = target: T4, USP5 (UniProt P45974)
T4 sequence (whole entry): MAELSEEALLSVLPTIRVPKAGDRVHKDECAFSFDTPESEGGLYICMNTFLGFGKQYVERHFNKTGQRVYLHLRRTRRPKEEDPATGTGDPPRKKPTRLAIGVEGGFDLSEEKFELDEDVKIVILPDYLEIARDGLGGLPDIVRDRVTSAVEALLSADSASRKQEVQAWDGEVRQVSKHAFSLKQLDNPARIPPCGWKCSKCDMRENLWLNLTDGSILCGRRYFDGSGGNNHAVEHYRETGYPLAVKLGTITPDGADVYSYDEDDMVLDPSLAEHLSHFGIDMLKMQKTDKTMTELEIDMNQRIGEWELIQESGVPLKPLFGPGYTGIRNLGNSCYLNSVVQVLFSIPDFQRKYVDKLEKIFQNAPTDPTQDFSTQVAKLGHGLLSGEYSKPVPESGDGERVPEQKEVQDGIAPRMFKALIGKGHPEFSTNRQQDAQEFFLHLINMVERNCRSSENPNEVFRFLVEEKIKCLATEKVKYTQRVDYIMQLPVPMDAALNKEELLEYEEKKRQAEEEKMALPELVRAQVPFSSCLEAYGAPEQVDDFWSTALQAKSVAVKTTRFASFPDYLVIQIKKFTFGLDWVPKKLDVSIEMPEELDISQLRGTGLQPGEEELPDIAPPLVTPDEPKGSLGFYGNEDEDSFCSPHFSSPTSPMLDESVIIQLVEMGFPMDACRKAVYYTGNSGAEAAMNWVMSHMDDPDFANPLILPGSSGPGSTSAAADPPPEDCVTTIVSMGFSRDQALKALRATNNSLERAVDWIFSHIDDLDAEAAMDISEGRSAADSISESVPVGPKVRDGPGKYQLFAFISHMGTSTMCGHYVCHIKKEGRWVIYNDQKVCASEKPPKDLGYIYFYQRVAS
In short: as §1

USP54 = USP54 (UniProt Q70EL1)
USP54, sequence (Q70EL1 whole entry): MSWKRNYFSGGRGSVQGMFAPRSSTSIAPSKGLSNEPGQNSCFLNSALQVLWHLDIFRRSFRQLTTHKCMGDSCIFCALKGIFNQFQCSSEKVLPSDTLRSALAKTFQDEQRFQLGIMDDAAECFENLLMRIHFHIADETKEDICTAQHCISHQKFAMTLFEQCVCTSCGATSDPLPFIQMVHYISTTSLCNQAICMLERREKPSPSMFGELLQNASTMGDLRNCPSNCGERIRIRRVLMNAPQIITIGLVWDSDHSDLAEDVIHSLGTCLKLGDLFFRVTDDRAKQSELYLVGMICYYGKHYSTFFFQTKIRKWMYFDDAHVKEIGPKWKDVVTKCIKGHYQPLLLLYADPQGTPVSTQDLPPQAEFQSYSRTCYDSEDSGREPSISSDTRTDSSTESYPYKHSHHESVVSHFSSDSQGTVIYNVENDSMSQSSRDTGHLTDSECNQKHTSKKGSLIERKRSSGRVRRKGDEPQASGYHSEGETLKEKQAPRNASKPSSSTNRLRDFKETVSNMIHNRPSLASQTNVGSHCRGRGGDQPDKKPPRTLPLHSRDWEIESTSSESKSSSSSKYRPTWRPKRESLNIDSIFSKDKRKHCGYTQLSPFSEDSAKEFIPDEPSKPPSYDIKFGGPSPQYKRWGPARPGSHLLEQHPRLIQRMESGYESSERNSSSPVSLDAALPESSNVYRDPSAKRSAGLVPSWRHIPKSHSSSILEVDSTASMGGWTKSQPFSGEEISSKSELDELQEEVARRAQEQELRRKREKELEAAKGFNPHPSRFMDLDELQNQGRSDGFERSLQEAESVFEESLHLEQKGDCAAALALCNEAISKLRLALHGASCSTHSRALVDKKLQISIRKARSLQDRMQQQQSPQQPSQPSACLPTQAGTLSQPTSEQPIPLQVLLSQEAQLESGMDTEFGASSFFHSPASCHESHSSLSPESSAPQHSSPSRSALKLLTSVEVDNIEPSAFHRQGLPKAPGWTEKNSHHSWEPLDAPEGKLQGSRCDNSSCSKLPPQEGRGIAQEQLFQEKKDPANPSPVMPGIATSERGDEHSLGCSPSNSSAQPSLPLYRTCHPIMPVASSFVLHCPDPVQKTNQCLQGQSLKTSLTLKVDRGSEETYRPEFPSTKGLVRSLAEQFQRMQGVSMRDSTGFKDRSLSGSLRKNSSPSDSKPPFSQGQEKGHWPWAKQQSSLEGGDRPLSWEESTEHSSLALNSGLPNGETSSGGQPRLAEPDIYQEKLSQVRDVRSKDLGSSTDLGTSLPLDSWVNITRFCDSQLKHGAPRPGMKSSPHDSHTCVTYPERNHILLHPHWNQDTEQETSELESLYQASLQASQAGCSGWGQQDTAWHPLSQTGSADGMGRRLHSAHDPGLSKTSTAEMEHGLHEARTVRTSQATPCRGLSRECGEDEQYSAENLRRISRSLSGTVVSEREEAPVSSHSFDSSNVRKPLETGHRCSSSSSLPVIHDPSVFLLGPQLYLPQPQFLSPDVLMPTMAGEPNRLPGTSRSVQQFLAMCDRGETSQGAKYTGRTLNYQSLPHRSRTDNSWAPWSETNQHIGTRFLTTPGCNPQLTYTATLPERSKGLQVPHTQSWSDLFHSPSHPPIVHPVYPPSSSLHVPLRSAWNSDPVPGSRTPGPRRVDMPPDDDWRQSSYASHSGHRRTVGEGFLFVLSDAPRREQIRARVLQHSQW
In short: as §1

USP7 = USP7 (UniProt Q93009)
In short: as §1

USP8 = target: T5, USP8 (UniProt P40818)
T5 sequence (whole entry): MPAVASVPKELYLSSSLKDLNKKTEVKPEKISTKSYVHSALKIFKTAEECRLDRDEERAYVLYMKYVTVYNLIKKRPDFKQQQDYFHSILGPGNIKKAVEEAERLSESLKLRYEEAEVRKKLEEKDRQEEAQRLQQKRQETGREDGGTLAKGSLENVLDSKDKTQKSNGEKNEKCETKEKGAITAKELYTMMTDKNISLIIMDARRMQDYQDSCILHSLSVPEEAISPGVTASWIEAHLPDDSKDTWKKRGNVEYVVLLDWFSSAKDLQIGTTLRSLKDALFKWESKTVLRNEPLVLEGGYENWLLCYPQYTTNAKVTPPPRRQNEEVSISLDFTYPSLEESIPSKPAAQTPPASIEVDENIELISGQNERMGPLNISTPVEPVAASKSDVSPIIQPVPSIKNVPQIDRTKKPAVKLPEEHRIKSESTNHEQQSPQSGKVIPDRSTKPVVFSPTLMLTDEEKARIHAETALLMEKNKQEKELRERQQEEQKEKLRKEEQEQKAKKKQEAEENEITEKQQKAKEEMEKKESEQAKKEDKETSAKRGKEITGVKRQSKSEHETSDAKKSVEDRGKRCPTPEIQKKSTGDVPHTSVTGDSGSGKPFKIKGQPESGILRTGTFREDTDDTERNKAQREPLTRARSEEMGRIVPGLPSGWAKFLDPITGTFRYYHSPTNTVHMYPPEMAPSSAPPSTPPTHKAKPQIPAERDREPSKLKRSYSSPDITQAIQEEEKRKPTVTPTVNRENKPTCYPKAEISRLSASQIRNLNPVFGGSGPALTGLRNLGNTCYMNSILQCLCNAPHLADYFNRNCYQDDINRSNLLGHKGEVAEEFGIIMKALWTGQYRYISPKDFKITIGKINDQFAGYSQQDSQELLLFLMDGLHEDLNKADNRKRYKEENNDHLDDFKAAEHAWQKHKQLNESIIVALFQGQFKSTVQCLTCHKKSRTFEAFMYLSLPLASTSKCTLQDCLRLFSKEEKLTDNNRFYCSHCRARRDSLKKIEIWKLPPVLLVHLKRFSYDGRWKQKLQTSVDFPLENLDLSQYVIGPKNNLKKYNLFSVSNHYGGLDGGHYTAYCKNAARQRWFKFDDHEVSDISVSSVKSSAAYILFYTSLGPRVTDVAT
In short: as §1

USP9X = USP9X (UniProt Q93008)
USP9X, sequence (Q93008 whole entry): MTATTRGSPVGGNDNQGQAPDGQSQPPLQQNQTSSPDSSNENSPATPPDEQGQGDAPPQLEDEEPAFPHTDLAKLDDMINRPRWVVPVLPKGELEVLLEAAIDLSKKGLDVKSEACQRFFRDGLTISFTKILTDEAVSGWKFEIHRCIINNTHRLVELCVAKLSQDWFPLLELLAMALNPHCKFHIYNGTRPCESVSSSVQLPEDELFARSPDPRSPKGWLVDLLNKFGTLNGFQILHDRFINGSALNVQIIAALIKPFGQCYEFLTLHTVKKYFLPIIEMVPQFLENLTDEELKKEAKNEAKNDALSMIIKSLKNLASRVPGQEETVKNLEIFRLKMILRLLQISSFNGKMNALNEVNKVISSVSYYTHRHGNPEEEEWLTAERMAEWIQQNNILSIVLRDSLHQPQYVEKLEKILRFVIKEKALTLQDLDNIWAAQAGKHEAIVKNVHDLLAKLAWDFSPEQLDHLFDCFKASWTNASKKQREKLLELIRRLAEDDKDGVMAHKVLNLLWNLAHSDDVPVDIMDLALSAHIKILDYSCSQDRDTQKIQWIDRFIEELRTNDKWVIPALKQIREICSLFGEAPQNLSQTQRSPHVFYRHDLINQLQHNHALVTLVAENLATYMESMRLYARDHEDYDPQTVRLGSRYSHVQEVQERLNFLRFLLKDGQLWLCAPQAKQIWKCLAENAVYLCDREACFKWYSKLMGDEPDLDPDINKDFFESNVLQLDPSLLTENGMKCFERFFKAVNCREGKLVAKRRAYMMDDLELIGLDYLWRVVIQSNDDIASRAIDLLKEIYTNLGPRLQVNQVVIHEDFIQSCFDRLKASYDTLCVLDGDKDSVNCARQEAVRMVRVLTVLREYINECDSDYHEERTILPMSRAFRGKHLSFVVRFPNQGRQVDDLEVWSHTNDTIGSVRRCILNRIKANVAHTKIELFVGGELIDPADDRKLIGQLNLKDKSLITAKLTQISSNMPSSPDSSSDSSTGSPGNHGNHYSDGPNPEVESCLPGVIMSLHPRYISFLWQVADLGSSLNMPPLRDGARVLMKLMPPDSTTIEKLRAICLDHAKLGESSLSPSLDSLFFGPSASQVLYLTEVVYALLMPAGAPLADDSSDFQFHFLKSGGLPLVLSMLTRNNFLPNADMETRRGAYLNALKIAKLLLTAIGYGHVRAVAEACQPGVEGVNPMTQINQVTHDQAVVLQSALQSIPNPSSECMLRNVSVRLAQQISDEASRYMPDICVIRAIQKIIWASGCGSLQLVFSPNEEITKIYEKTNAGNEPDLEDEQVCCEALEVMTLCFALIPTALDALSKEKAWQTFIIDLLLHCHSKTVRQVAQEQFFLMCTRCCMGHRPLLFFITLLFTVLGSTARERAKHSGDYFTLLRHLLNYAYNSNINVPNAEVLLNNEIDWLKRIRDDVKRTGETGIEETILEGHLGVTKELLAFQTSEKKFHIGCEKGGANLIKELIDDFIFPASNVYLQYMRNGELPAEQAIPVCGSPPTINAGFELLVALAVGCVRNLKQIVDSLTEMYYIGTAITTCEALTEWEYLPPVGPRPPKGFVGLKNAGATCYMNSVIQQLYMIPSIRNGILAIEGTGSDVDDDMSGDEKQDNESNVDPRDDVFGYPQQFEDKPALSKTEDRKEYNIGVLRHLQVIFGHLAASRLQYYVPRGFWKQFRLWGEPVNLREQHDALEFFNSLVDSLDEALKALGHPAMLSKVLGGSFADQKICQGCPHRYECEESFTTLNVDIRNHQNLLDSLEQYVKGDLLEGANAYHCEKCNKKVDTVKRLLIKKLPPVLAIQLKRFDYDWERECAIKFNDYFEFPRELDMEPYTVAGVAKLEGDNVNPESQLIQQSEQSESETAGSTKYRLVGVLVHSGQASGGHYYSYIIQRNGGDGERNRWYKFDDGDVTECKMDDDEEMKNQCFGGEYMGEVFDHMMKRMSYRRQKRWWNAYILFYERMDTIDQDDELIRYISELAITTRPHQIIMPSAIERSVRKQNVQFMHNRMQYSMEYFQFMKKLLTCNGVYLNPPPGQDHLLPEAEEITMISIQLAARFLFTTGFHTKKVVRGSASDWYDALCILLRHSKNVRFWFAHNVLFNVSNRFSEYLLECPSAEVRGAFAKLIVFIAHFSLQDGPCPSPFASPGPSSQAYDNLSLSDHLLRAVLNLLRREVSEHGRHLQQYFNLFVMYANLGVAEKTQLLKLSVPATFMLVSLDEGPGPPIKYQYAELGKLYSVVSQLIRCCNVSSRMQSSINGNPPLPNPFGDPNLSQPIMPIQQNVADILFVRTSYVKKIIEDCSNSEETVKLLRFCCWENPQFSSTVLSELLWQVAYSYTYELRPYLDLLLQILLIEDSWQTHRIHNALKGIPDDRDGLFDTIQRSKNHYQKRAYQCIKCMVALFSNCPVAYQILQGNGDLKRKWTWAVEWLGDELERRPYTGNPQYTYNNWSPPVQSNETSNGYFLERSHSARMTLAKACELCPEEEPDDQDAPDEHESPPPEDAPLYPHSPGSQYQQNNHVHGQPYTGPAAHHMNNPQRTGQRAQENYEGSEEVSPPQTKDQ
In short: as §1

UniProt O00487 = target: UniProt O00487
UniProt O00487, sequence (O00487 whole entry): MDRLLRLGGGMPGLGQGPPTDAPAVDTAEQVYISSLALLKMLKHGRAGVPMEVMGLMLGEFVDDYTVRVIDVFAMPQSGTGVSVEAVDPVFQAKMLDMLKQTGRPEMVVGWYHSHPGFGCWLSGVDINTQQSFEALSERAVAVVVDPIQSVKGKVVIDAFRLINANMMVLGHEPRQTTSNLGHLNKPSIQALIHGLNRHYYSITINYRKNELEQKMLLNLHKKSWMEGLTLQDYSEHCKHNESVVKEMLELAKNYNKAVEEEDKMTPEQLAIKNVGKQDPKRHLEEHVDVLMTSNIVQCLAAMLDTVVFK
In short: as §1

Measured: log2 ratio of Biotin-Ahx-Ub-VS probe labelling

O=C(CCl)N1CCCCC12CCOCC2
inactive: USP42 -0.368 | USP46 -0.278 | USP47 -0.146 | USP48 -0.525 | USP5 -0.258 | USP54 0.442 | USP7 -0.511 | USP8 -0.237 | USP9X -0.584 | UniProt O00487 -0.282
